# Reference: PubChem BioAssay AID2158 (National Center for Advancing Translational Sciences (NCATS), 2009)
# Where “and” joins values, the source holds several entries; their conditions need not be identical. Equal entries are not always repeated. Results filed as inconclusive are left out. Unmarked numbers belong to inactive results. Calls of active or inactive are those of the source. Calls come from the whole dose curve; as a rule, active = well fitted inhibition curve with a large enough effect; inconclusive = small, poorly fitted or top-dose-only effect; inactive = no such curve, though single readings can be large or run the other way.
# Target: Cruzipain (Trypanosoma cruzi) (UniProt P25779)
# Sequence (P25779 123-467 limits assumed): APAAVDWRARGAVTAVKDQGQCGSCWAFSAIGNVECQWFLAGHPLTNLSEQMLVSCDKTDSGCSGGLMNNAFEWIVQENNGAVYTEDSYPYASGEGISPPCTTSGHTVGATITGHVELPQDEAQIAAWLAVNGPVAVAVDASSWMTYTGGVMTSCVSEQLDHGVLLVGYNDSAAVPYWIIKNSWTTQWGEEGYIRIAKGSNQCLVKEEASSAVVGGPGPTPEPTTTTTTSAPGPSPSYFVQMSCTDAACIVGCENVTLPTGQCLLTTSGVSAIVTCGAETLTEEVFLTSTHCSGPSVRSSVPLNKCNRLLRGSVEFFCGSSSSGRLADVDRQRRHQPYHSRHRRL
# Test: Confirmation qHTS Assay for Inhibitors of Cruzain; note: nearly all actives have a fitted effect of over 40% in size;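 for activity change, negative = inhibition: plate controls were uninhibited enzyme control for no effect and buffer wells lacking enzyme for full effect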
# Conditions: purified cruzain, Z-FR-AMC fluorescence, 0.01% Triton
# Protocol: Cruzain is a cysteine protease from the tropical parasite Trypanosoma cruzi. This assay protocol is a follow-up and confirmation of related AID 1478 (qHTS Assay for Promiscuous and Specific Inhibitors of Cruzain -- with detergent). Cruzain was assayed by the use of fluorogenic coumarin-based substrate Z-FR-AMC: proteolytic cleavage releases AMC, whose fluorescence is measured at 360 nm excitation and 450 nm emission. Purified cruzain was supplied by the labs of Prof. James McKerrow and Brian Shoichet, UC San Francisco. This assay had 0.01% Triton X-100 concentration. See following references for additional details: Jadhav A, et al. J Med Chem. 2010 Jan 14;53(1):37-51. Mott BT, et al. J Med Chem. 2010 Jan 14;53(1):52-60. Assay Provider: Shoichet, Brian; University of California, San Fancisco Screening Center PI: Austin, C.P. Screening Center: NIH Chemical Genomics Center [NCGC]
# Buffer: 100 mM Sodium Acetate, pH 5.5, 5 mM DTT, Triton X-100 concentration: 0.01%. Reagents/Controls: Buffer in columns 3 and 4 as negative control (no enzyme). Substrate solution: 2 uM final concentration of Z-FR-AMC (catalog number I-1160, Bachem) dispensed throughout the plate. Enzyme: 1.5 nM Cruzain final concentration in columns 1, 2, 5-48. Column 1 is neutral (100% activity). Column 2 contained titration of covalent inhibitor K11777, starting concentration 1 mM, then 1:2 dilution in duplicate). Assay Steps: Three uL of enzyme or buffer were dispensed to 1536-well Greiner black solid bottom plates. Compounds and controls (23 nL) were transferred via Kalypsys PinTool. The plates were incubated for 15 min at room temperature, and then 1 uL of substrate solution was added to start the reaction. The plates were immediately transferred to and read 4 times every 30 seconds for 2 min on ViewLux High-throughput CCD imager (Perkin-Elmer) using 360 nm excitation and 450 nm emission fluorescence protocol. The fluorescence intensity difference between the third and the first time points (time lapse of 60 seconds) was used to compute reaction progress.
# Potency is the fitted concentration of half-maximal effect.
SMILES,Potency,"activity change, negative = inhibition"
COc1ccccc1NC(=O)C(OC(=O)CNC(=O)c1ccccc1)c1ccccc1 (stereo not given),10 µM (active),
CCc1ccc(C(=O)COC(=O)CNC(=O)C2CCCCC2)cc1,7.08 µM (active),
Clc1ccc2[nH]c3c(NCCCN4CCOCC4)ncnc3c2c1,12.6 µM (active),
CCN(CCO)c1nc(SC)nc2c1sc1nc(-c3ccco3)c3c(c12)CCC3,17.8 µM (active),
CCN(CC)c1nc(C#N)nc(OC)n1,7.08 µM (active),
C=Cc1nc(Nc2cc(F)cc(F)c2)nc(NC2CCCC2)n1,,-5.68%
O=C(/C=C/c1ccc2c(c1)OCO2)Nc1ccc(-n2nncc2-c2ccccc2)cc1,2.51 µM (active),
CC(C)CC(=O)OC1C(N2CCOCC2)c2c(ccc(/C=C/C(=O)N3CCOCC3)c2O)OC1(C)C (stereo not given),,-26%
O=C(CNC(=O)C1CCCCC1)OC(C(=O)c1ccccc1)c1ccccc1 (stereo not given),1.26 µM (active),
CC(C)(C)OC(=O)NCC(=O)NNC(=O)c1nc2ccccc2[nH]1,,2.49%
COc1cccc(Nc2nc(C#N)nc(NC3CCCC3)n2)c1,0.199 µM (active),
N#Cc1c(NC(=O)CSc2ncnc3c2cnn3-c2ccccc2Cl)sc2c1CCCC2,,-1.46%
CCNc1nc(C#N)nc2c1ncn2-c1cc(F)cc(F)c1,0.224 µM (active),
CN(C)CCCNS(=O)(=O)c1ccc(N2CCC(c3ccc(Cl)cc3)=N2)cc1,,-28.4%
Cc1cccc(C(=O)NC2CCN(C#N)CC2)c1,,-3.52% and 7.39%
CCCN(CCC)c1nc(N)nc(C#N)n1,2.51 µM (active),
CCCCNc1nc(C#N)nc(Nc2ccccc2)n1,0.891 µM (active),
O=C(COc1ccc(F)cc1)NCCc1nc2ccccc2[nH]1,0.199 µM (active),
Clc1ccc(-c2nn3c(-c4cc(-c5ccccc5)n[nH]4)nnc3s2)cc1,,-13.4%
CN(C)c1nc(C#N)nc(N(C)C)n1,14.1 µM (active),

SMILES,Potency,"activity change, negative = inhibition"
CC(C)Nc1nc(C#N)nc(NC(C)C)n1,28.2 µM (active),
O=C(CNC(=O)c1ccc(-c2ccccc2)cc1)OC(C(=O)Nc1cc(C(F)(F)F)ccc1Cl)c1ccccc1 (stereo not given),,-19.3%
O=c1cc(-c2ccccc2F)nc(-c2ccccc2F)o1,,-25.6%
Cc1ccccc1-n1c(C)cc(/C=C2/C(=N)N3C(c4ccccc4)=CSC3=NC2=O)c1C,,-3.9%
CC(=O)n1cc(/C=C2/N=C(c3ccccc3)OC2=O)c2ccccc21,0.794 µM (active),
Cc1cc2c(C)cc(=O)oc2c2c1NCCC2,,-19.4%
O=C(Nc1ccc(-n2nncc2-c2ccccc2)cc1)c1ccccc1,,-9.78%
Cc1ccc(S(=O)(=O)N[C@@H](Cc2ccccc2)C(=O)CCl)cc1,14.1 µM (active) and 28.2 µM (active),
N#Cc1nc(NCC(F)F)c2ncn(-c3cccc(Cl)c3)c2n1,0.0891 µM (active),
COc1cccc(C)c1NC(=O)C(OC(=O)CNC(=O)c1ccccc1)c1ccccc1 (stereo not given),25.1 µM (active),
N#Cc1ccc(C(=O)NCC(=O)OC(C(=O)Nc2cc(C(F)(F)F)ccc2Cl)c2ccccc2)cc1 (stereo not given),12.6 µM (active),
CCNC(=O)c1ccc2nc(-c3ccccc3)c(-c3ccccc3)nc2c1,,-14.3%
O=C(CNC(=O)c1ccccc1)N[C@@H](C(=O)Nc1cc(C(F)(F)F)ccc1Cl)c1ccccc1,,-6.12% and -5.77%
CC(C)(C)OC(=O)NCc1nnc(C(C(=O)OCc2ccccc2)c2ccccc2)s1 (stereo not given),,-11.8%
C=CCn1c(SCC(=O)Nc2cc3oc4ccccc4c3cc2OC)nnc1-c1cnccn1,,-11.8%
Cc1ccc(COc2ccc3oc(-c4ccccc4)c(C(=O)O)c3c2)cc1,,-34.5%
Cc1ccccc1OCC(=O)NCC(C)NC(=O)COc1ccccc1C (stereo not given),,36.5%
COC(=O)Cn1c(=NC(=O)c2ccc(Cl)s2)sc2cc(C)ccc21,,-20%
CC1CCN(c2oc(-c3cccc4ccccc34)nc2C#N)CC1,,-40.4%
CCC(C(=O)NC1CCCCC1)n1c(SCc2ccc(F)cc2)nc2ccncc21 (stereo not given),4.47 µM (active),
